Read-out in assay [1]: xenobiotic metabolism (CYP1A1), CYP1A1 (gene 1543)
The assay is described as follows: CLD_CYP1A1_6hr: CellzDirect (CLD) Gene Expression Assay for xenobiotic metabolism (CYP1A1) at 6 hours (AID 2283661).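 For AC50: potency for transcript induction above DMSO vehicle baseline.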 The gist of the method: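 Read-out 6 h post-dose: qNPA chemiluminescent quantitation of transcript induction against 0.2% DMSO. Cells were cultured primary human hepatocytes from two separate donor preparations; phase-contrast morphology annotated apparent cytotoxicity.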

Assay [2] concerns Thyroperoxidase (TPO), gene 54314. The assay is described as follows: CCTE_Simmons_AUR_rTPO: CCTE's Amplex UltraRed Assay for Thyroperoxidase (TPO) Inhibition, Simmons Lab (AID 2283662).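 Note: potency for loss of signal meaning inhibition of peroxidase activity.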 The method in brief:
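Rat thyroid microsomes (5 ug protein) were incubated with test compound (8 concentrations, 5 nM–87.5 uM final, 0.5% DMSO), 25 uM Amplex UltraRed and 300 uM H2O2 in 200 mM phosphate buffer for 30 min at 37C in the dark; fluorescence read at 544/590 nm.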

Assay [3] in a line: Tanguay_ZF_120hpf_TR_legacy: (Legacy) Oregon State University Tanguay Lab 120 Hour Post-fertilization zebrafish Assay for Touch Response (AID 2283667). The gist of the method: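 Binary touch-response endpoint in larvae at 120 hpf after static waterborne exposure from embryo stage (28°C, 0.64% DMSO vehicle, 5 uM trimethyltin chloride as positive control); embryos dead at 24 or 120 hpf excluded; fitted as gain versus DMSO.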

Read-out in assay [4]: glucuronosyltransferase (UGT1A1), UGT1A1 (gene 54658)
The assay is described as follows: CLD_UGT1A1_6hr: CellzDirect (CLD) Gene Expression Assay for glucuronosyltransferase (UGT1A1) at 6 hours (AID 2283672). The gist of the method:
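UGT1A1 mRNA induction, read by quantitative nuclease protection assay, 6 h after dosing primary human hepatocytes (two donors, 0.2% DMSO vehicle). Gain of signal fitted relative to vehicle.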

Read-out in assay [5]: Cytochrome P450 2B6 (Homo sapiens) (UniProt P20813)
The assay is described as follows: CLD_CYP2B6_6hr: CellzDirect (CLD) Gene Expression Assay for xenobiotic metabolism (CYP2B6) at 6 hours (AID 2283677).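 Note: actives raise CYP2B6 transcript above DMSO baseline so AC50 marks an inducer.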 The gist of the method: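 CYP2B6 transcript levels, read by chemiluminescent qNPA, were fitted for increase versus DMSO baseline; cultured human liver hepatocytes from two donor preparations were harvested 6 h after exposure to test chemicals at multiple concentrations.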

A short description of assay [6]: CCTE_Padilla_ZF_144hpf_TERATOSCORE: (Legacy) CCTE's 144 Hour Post-fertilization zebrafish Assay Teratoscore, Padilla Lab (AID 2283679; active = hit-call score of the fitted dose curve at least 0.9, where 1 is the maximum; inactive = score below 0.9;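 for AC50: zebrafish embryos with chorions exposed by immersion from 6-8 hpf to 5 dpf with daily renewal; teratogenicity score from eye scoring of death hatching and malformations at 144 hpf; higher score means more developmental defects relative to DMSO baseline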). The gist of the method:
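Larvae scored by eye at 144 hpf for death, hatching and malformations after a day in clean Hanks'. Before that, daily-renewed exposure at 80 uM (0.4% DMSO, 26C) from roughly 6-8 hpf through 5 dpf, 4 embryos per chemical.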

Read-out in assay [7]: HMG-CoA synthase (HMGCS2), HMGCS2 (gene 3158)
The assay is described as follows: CLD_HMGCS2_6hr: CellzDirect (CLD) Gene Expression Assay for HMG-CoA synthase (HMGCS2) at 6 hours (AID 2283682).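 Note: actives raise HMGCS2 transcript above the 0.2% DMSO vehicle baseline.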 The method in brief: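 HMGCS2 transcript induction read by quantitative nuclease protection with chemiluminescence, 6 h after dosing of primary human hepatocytes. Baseline was 0.2% DMSO vehicle; phase-contrast morphology gave a yes/no cytotoxicity annotation.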

Read-out in assay [8]: Broad substrate specificity ATP-binding cassette transporter ABCG2 (Homo sapiens) (UniProt Q9UNQ0)
The assay is described as follows: CLD_ABCG2_6hr: CellzDirect (CLD) Gene Expression Assay for ABC Transporter (ABCG2) at 6 hours (AID 2283660). The gist of the method: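 ABCG2 mRNA induction measured by qNPA chemiluminescence in human primary hepatocyte cultures, 6 h post-dose. Chemicals tested at several concentrations against a 0.2% DMSO vehicle; positive-direction fit relative to DMSO.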

Read-out in assay [9]: xenobiotic metabolism (CYP1A1), CYP1A1 (gene 1543)
The assay is described as follows: CLD_CYP1A1_24hr: CellzDirect (CLD) Gene Expression Assay for xenobiotic metabolism (CYP1A1) at 24 hours (AID 2283673). The method in brief: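 Transcript levels were read at 24 h by qNPA chemiluminescence in human liver primary cells. Cells got daily fresh dosing at multiple concentrations (vehicle 0.2% DMSO). Induction fitted upward against DMSO; phase-contrast cytotoxicity annotated.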

Read-out in assay [10]: Glyceraldehyde-3-phosphate dehydrogenase (Homo sapiens) (UniProt P04406)
The assay is described as follows: CLD_GAPDH_6hr: CellzDirect (CLD) Gene Expression Assay for Baseline Control (Glyceraldehyde 3-phosphate dehydrogenase) at 6 hours (AID 2283681).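 Note: active means increased signal relative to DMSO vehicle.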 The method in brief: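 GAPDH baseline-control readout from qNPA (S1 nuclease digestion, probe hybridization, chemiluminescence) in lysates of cultured human hepatocytes harvested 6 h post-dosing. Chemicals tested at multiple concentrations versus 0.2% DMSO vehicle; microscopy-based cytotoxicity flagged yes/no.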

Read-out in assay [11]: ABC Transporter (ABCB1), ABCB1 (gene 5243)
The assay is described as follows: CLD_ABCB1_6hr: CellzDirect (CLD) Gene Expression Assay for ABC Transporter (ABCB1) at 6 hours (AID 2283659).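 Note: hits raise ABCB1 transcript above the DMSO vehicle baseline.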 The gist of the method:
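ABCB1 transcript measured by quantitative nuclease protection assay, chemiluminescent read-out, 6 h after dosing human hepatocyte cultures (0.2% DMSO vehicle, daily redosing). Activity fitted as increase over DMSO baseline; cytotoxicity flagged by phase-contrast morphology.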

Assay [12] in a line: CLD_ACTIN_6hr: CellzDirect (CLD) Gene Expression Assay for Baseline Control (Actin) at 6 hours (AID 2283676).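 Note: active means increased actin mRNA relative to DMSO vehicle.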 The method in brief: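 Baseline actin transcript level measured by qNPA (S1 nuclease protection, chemiluminescence) in human hepatocyte cultures 6 h after chemical exposure; 0.2% DMSO vehicle as reference, cytotoxicity noted from morphology.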
Read-out in assay [13]: xenobiotic metabolism (CYP1A2), CYP1A2 (gene 1544)
The assay is described as follows: CLD_CYP1A2_6hr: CellzDirect (CLD) Gene Expression Assay for xenobiotic metabolism (CYP1A2) at 6 hours (AID 2283663).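 For AC50: potency is for induction meaning a rise in mRNA above DMSO.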 The gist of the method: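 mRNA levels quantified by quantitative nuclease protection assay with chemiluminescence, 6 h after dosing human primary hepatocyte cultures (two donors) across several concentrations, vehicle 0.2% DMSO. Induction fitted upward versus DMSO; phase-contrast cytotoxicity annotated.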

Read-out in assay [14]: sulfotransferase (SULT2A), SULT2A1 (gene 6822)
The assay is described as follows: CLD_SULT2A_6hr: CellzDirect (CLD) Gene Expression Assay for sulfotransferase (SULT2A) at 6 hours (AID 2283669).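 Note: hits raise transcript level above the DMSO vehicle baseline.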 The gist of the method:
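Measured 6 h after dosing, SULT2A1 mRNA in human hepatocyte lysates was quantified by S1 nuclease protection with chemiluminescent detection. Increases fitted against 0.2% DMSO vehicle baseline; phase-contrast cytotoxicity recorded yes/no.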

Results filed as inconclusive are left out. Active and inactive are the calls of the source. Rule for the calls, unless noted: active = hit-call score of the fitted dose curve at least 0.9, where 1 is the maximum; inconclusive = response in the unintended direction; inactive = score below 0.9.

Sequence of Broad substrate specificity ATP-binding cassette transporter ABCG2 (Homo sapiens) (Q9UNQ0 whole entry, looked up): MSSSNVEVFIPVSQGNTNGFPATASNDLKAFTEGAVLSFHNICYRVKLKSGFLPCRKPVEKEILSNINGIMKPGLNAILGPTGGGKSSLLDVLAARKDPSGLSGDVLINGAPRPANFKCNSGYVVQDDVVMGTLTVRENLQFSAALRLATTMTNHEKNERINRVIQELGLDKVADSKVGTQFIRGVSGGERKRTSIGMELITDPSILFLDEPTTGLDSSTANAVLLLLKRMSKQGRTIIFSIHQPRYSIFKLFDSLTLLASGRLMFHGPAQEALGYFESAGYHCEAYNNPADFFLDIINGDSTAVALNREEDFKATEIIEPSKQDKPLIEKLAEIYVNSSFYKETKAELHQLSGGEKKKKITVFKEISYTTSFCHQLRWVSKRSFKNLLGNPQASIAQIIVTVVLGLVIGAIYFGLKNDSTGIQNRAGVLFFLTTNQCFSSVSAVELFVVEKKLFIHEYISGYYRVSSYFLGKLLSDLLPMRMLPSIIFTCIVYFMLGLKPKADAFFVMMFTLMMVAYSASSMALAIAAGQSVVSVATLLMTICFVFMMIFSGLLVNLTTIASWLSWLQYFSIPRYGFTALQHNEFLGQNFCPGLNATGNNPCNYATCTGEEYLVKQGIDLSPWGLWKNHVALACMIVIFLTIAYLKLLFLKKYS
Sequence of Glyceraldehyde-3-phosphate dehydrogenase (Homo sapiens) (P04406 whole entry, looked up): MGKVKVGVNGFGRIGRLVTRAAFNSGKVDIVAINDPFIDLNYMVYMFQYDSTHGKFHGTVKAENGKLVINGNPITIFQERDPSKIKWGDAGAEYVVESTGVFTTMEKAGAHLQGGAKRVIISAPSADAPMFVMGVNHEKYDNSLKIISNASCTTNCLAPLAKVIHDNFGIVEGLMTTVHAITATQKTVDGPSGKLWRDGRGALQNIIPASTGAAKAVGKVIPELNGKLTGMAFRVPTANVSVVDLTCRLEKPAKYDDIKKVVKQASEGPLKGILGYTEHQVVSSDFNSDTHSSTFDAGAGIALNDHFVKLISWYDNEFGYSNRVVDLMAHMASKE

With `CCN(CC)c1nc(C)cc(OP(=S)(OC)OC)n1`, the AC50 was 4.71 µM (active) in [1], 19.1 µM (active) in [2], 1.59 µM (active) in assay [5] and 14.8 µM (active) in assay [6]. The compound was called inactive in [3], in assay [4] and in [7].

Turning to `CCCCOCN(C(=O)CCl)c1c(CC)cccc1CC`, the compound was classed as inactive in [8], in [3], in assay [4] and in assay [10]. Moreover, the results for the AC50 in assay [1], in assay [9] and in assay [6] were 5.21 µM (active), 6.4 µM (active) and 5.42 µM (active), respectively.

Take `CCN(CC)C(=O)C(C)Oc1cccc2ccccc12` (stereo not drawn): the AC50 in assay [1] was 3.97 µM (active); in assay [2] it was 26.3 µM (active); in assay [5], 0.317 µM (active). For the same compound, the result in assay [3], in assay [4], in assay [9] and in assay [6] was inactive.

For the compound `Cc1ccc(N=CN(C)C=Nc2ccc(C)cc2C)c(C)c1`, the compound was called inactive in [11], in [8], in assay [3], in assay [5], in assay [10] and in assay [7]. Also, the concentration at half-maximal activity (AC50) in [6] was 27.5 µM (active).

On to `N#Cc1c(Cl)cccc1Cl`, for which the compound was called inactive in assay [11], in [3], in [4], in assay [12], in assay [6] and in assay [10]. Further, in assay [5], the AC50 was 4.85 µM (active).

Take `CS(=O)(=O)c1cc(C(F)(F)F)ccc1C(=O)c1cnoc1C1CC1`: the result in assay [1], in assay [13], in assay [3], in assay [4], in assay [9] and in assay [6] was inactive. Also, the compound was called inactive in assay [10]. In addition, the AC50 in assay [7] is 3.97 µM (active).

With `C=C(C)CN(CC)c1c([N+](=O)[O-])cc(C(F)(F)F)cc1[N+](=O)[O-]`, the compound was called inactive in assay [11], in [1], in assay [3], in assay [4], in assay [6] and in [10]. Also, the call in assay [7] was inactive. The half-maximal activity concentration (AC50) in assay [9] was 20 µM (active).

With `CCOC(=O)C(C)OC(=O)c1cc(Oc2ccc(C(F)(F)F)cc2Cl)ccc1[N+](=O)[O-]` (stereo not drawn), the result in [11], in assay [3] and in assay [4] was inactive. The figures for the AC50 in [1], in assay [6] and in [7] were 4.58 µM (active), 0.19 µM (active) and 0.0241 µM (active), respectively.

With `CNC(=O)Oc1cccc2ccccc12`, the AC50 in assay [1] was 4.68 µM (active); in assay [13], 6.08 µM (active); in [6], 60.8 µM (active). In addition, the outcome in [3] and in [4] was inactive.

Consider `Clc1cccc(C(Cl)(Cl)Cl)n1`, for which the call in [11], in [4], in [6], in assay [10] and in assay [7] was inactive. Further, the concentration at half-maximal activity (AC50) in [1] was 20 µM (active).

Consider `Cn1c(-c2ccccc2)cc(-c2ccccc2)[n+]1C`, for which the outcome in assay [11], in assay [1], in assay [3], in [14], in assay [6] and in [10] was inactive. Also, the call in [7] was inactive. For the same compound, the AC50 in assay [9] was 0.158 µM (active).

Take `Nc1cnn(-c2ccccc2)c(=O)c1Cl`: the compound was called inactive in assay [8], in assay [3], in assay [4], in assay [6] and in assay [7]. The AC50 in [1] is 5.67 µM (active); in [13], 9.27 µM (active).

In the case of `COCC(=O)N(c1c(C)cccc1C)C(C)C(=O)OC` (stereo not drawn), the compound was called inactive in [11], in assay [3], in assay [4], in assay [9], in [6] and in assay [7]. In addition, in assay [1], the AC50 is 20 µM (active).

In the case of `CCSC(=O)N1CCCCCC1`, the compound was called inactive in assay [11], in assay [1], in assay [14], in assay [4], in [9] and in assay [6]. Further, in [7], the compound was called inactive. In assay [5], the AC50 was 2.28 µM (active).
